# Measurements from PubChem BioAssay.
# Activity calls are given as the source filed them.
# Key:
# [1] = anti-His antibody binders, primary screen, artefact control for SMM control protein annotation, biochemical, small-molecule microarray, 635 nm fluorescence (AID 1128); conditions: anti-His Alexa647 antibody binding, higher = more signal;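 further: score merges feature fluorescence with signal-to-noise for each printed compound spot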
# [2] = tested on: Human papillomavirus type 1a E7 protein (residues 1-88); assay: HPV1a E7 small-molecule binders, primary screen, biochemical, small-molecule microarray, residues 1-88, 635 nm (AID 1129); conditions: small-molecule microarray binding, fluorescence 635 nm; higher = more signal
# [3] = biological target: Focal adhesion kinase 1 (Homo sapiens) (UniProt Q05397); assay: small-molecule microarray binders of FAK, primary screen, biochemical, 635/667 nm fluorescence, BSA, DTT (AID 1130); conditions: PTK2 binding, 635 nm fluorescence, higher = more signal;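 further: composite of spot emission at 667 nm and signal to noise over triplicate slides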
# [4] = tested on: Fibrinogen (Alexa647-labelled); assay: fibrinogen binders on compound microarrays, profiling panel, artefact control for SMM control-protein annotation, biochemical, small-molecule microarray, 635/667 nm fluorescence (AID 1131); conditions: fibrinogen-A647 binding fluorescence, higher = more signal;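 further: z-score merges 667 nm fluorescence with per-spot signal-to-noise over triplicate slides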
# [5] = biological target: Follistatin (Homo sapiens) (UniProt P19883); assay: follistatin binders on small-molecule microarrays, primary screen, biochemical, small-molecule microarray, 635/667 nm fluorescence (AID 1132); conditions: FST binding, 635 nm fluorescence, higher = more signal
# [6] = biological target: Fibroblast growth factor 2 (Homo sapiens) (UniProt P09038); assay: FGF2 binders on small-molecule microarrays, primary screen, biochemical, small-molecule microarray, 635/667 nm fluorescence (AID 1133); conditions: small-molecule microarray binding, FGF2, fluorescence 635/667; higher = more signal
# [7] = mitochondrial membrane potential change in A549 cells, profiling panel, cell-based, JC-1 fluorescence, basal, 24 h, 100 nL (AID 1138); conditions: higher = more signal;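 further: A549 lung adenocarcinoma cells under basal conditions with no added stimulus; test concentration not given here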
# [8] = tested on: Lefty1; assay: Lefty1 binders on small-molecule microarrays, primary screen, biochemical, small-molecule microarray, 635/667 nm fluorescence (AID 1139); conditions: small-molecule microarray binding, fluorescence 635/667; higher = more signal
# [9] = tested on: wheat germ agglutinin (Triticum aestivum), Alexa647-labelled; assay: wheat germ agglutinin binders on compound microarrays, profiling panel, artefact control for SMM control-protein annotation, biochemical, small-molecule microarray, 635/667 nm fluorescence (AID 1140); conditions: WGA-A647 binding, 635 nm fluorescence, higher = more signal;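 further: score merges 667 nm feature emission with signal to noise over triplicate slides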
# [10] = biological target: Luciferin 4-monooxygenase (Photinus pyralis) (UniProt P08659); assay: firefly luciferase enzyme inhibitors, primary screen, biochemical, luminescence, purified enzyme, 2006 set (AID 1141); conditions: SteadyGlo luminescence, 30 min, higher = more signal, called active from +8 up or from −8 down;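 further: cell-free assay with purified firefly luciferase at 100 ng per well in PBS; test concentration not given here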
# Chain of Luciferin 4-monooxygenase (Photinus pyralis) (P08659 whole entry, looked up): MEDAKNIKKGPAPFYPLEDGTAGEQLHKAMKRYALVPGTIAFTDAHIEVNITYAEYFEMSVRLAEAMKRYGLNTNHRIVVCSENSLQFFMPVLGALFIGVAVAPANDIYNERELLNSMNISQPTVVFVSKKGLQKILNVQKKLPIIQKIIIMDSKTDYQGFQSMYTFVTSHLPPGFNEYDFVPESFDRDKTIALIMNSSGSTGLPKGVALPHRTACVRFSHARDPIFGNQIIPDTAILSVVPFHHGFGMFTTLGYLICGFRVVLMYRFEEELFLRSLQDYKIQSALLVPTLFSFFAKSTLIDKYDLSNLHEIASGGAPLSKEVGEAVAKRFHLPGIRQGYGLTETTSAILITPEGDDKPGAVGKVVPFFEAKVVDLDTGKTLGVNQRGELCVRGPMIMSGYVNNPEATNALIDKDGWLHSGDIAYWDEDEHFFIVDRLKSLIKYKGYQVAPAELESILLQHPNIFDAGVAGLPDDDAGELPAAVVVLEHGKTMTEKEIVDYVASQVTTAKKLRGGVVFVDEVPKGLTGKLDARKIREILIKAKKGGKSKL
# Chain of Follistatin (Homo sapiens) (P19883 whole entry, looked up): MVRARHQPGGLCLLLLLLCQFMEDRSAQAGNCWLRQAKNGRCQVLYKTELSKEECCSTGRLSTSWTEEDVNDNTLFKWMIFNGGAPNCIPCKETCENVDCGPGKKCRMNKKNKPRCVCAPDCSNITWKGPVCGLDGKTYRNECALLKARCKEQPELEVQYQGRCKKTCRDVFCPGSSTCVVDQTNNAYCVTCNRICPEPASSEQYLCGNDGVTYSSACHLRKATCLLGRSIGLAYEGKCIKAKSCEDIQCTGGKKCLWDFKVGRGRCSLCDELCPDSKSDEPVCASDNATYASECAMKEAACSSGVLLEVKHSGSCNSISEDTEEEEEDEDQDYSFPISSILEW
# Chain of Fibroblast growth factor 2 (Homo sapiens) (P09038 whole entry, looked up): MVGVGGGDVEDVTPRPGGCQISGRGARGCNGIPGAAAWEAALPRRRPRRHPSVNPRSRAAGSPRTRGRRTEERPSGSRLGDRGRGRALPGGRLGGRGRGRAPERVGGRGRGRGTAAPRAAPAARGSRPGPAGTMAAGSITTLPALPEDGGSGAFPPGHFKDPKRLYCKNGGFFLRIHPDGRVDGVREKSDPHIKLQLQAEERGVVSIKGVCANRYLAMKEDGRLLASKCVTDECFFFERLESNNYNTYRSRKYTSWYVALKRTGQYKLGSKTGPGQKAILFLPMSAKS
# Chain of Focal adhesion kinase 1 (Homo sapiens) (Q05397 whole entry, looked up): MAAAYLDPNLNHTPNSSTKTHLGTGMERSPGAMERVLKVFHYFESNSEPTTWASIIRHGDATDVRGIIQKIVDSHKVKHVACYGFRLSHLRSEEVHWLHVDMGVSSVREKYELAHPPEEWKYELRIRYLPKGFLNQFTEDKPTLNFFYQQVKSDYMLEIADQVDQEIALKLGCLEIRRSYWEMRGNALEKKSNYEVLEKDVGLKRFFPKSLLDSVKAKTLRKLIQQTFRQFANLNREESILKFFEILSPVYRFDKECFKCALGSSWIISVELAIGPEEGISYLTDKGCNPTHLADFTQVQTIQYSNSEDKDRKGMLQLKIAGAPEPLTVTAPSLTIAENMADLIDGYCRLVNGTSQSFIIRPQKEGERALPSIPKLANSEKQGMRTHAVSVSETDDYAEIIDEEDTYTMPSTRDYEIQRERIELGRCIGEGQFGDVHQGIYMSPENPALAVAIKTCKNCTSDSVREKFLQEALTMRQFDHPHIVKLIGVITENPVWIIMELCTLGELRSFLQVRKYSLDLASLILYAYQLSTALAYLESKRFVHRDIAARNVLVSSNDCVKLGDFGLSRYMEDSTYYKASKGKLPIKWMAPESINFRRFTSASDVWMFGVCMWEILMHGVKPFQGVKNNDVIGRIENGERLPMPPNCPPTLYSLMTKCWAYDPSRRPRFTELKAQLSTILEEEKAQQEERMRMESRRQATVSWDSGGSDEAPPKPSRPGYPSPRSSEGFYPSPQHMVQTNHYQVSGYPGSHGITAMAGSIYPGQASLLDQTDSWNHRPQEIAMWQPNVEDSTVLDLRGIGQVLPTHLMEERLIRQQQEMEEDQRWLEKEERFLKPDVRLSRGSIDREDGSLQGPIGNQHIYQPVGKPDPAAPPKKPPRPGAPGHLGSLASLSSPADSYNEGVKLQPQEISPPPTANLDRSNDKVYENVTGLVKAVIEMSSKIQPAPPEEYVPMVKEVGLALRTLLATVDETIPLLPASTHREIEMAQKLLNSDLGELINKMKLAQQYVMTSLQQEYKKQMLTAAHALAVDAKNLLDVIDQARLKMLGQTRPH
SMILES,composite z-score [1],composite z-score [2],composite z-score [3],composite z-score [4],composite z-score [5],composite z-score [6],z-score [7],composite z-score [8],composite z-score [9],z-score [10]
[N-]=[N+]=NCc1ccccc1[C@@H]1OC(c2ccc(OCCCO)cc2)=N[C@]1(CCS(=O)(=O)c1ccccc1)C(=O)O,0.843,0.843,0.809,0.839,0.0575,-0.517,-0.586,0.381,1.17,-5.21 (inactive)
CCCCCC1=C2CNC(C)(C(=O)OC)C=C2C(C)C1=O (stereo not given),1.46,-0.575,-0.108,-0.833,-0.642,-0.328,1.01,-0.427,0.234,2.31 (inactive)
Cc1ccc(S[C@]2(C(=O)NCC(F)(F)F)CC(=O)N(Cc3cc(C(F)(F)F)cc(C(F)(F)F)c3)[C@@H]2c2ccc(CO)cc2I)cc1,0.214,-0.698,-0.301,-0.994,-0.887,-0.91,-1.01,-0.708,-0.314,1.5 (inactive)
C=CCNC(=O)[C@@H]1[C@H]2C(=O)O[C@H](c3ccccc3)[C@H](c3ccccc3)N2[C@H](c2ccccc2OCCO)[C@@]12C(=O)N(C(=O)OCCOC)c1ccc(C#CC3(O)CCCCCC3)cc12,0.713,1.22,0.894,0.905,1.34,0.924,-1.2,0.988,0.323,0.558 (inactive)
C=CCC(OC(C)=O)[C@@H]1[C@@H](N(Cc2ccc(-c3cccc(C(F)(F)F)c3)o2)C(=O)c2ccc(-c3ccccc3)cc2)c2cc(OCCCO)ccc2N1C(=O)Cc1ccc2ccccc2c1 (stereo not given in full),-0.0298,-0.504,0.0827,0.229,0.438,-0.482,0.0819,-0.175,-0.0916,0.429 (inactive)
CCOC(=O)C1=C[C@@H](C(C)(C)C)N(S(=O)(=O)c2ccc(C)cc2)[C@H]1c1cccc2ccccc12,1.15,0.716,0.191,0.896,0.466,-0.195,2.89,0.139,0.437,0.908 (inactive)
COC(=O)[C@@]1(Cc2ccc(F)cc2)[C@H]2c3cc(C(=O)N(C)C)n(Cc4ccc(OC(F)(F)F)cc4)c3C[C@H]2CN1C(=O)c1ccccc1,0.348,0.626,0.0291,0.572,0.216,0.016,0.561,-0.182,0.341,1.6 (inactive)
